{
  "source": "PubChem BioAssay",
  "note": "Values without a mark were called inactive.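 Rule for the calls, unless noted: active = cell viability at or below a set limit in both duplicate runs, the limit being the all-compound median minus 4 SD (cut at about 23% in these data, passing the limit was not always enough); inconclusive = no clear call, values can overlap the other calls; inactive = the rest.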 Inconclusive results are not listed.",
  "data": [
    {"test": "doxorubicin toxicity protection in MRP-1 cells – H69AR cells, CellTiter-Glo, duplicate, MRP-1 activator project, pilot screen (AID 807;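 active = viability increase at or above a cutoff of the median across tested compounds plus 3 SD, cut at about 8.5% in these data, passing the limit was not always enough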;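 note: compound pretreatment 18-22 h then 72 h combined with doxorubicin; 0% = doxorubicin alone and 100% = vehicle without doxorubicin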)", "conditions": "H69AR viability with doxorubicin, CellTiter-Glo luminescence; at 10 µM; active compounds read high", "units": {"viability increase": "%"}, "values": [
      {"smiles": "CN(C)CCNC(=O)c1ccc(CS(=O)(=O)c2c(Cl)cccc2Cl)o1", "viability increase": -1.24},
      {"smiles": "CCOC(=O)CC1C(=O)NCCN1Cc1cccc(C(F)(F)F)c1", "note": "(stereo not drawn)", "viability increase": -1.61},
      {"smiles": "CC(=O)c1cccc(NC(=O)c2cc3ccccn3n2)c1", "viability increase": -2.31},
      {"smiles": "Cc1ccc2c(c1)NCC(C(=O)NCc1ccccc1)O2", "note": "(stereo not drawn)", "viability increase": 0.49},
      {"smiles": "CCOC(=O)NCc1ccc(CNC(=O)OCC)cc1", "viability increase": -1.96},
      {"smiles": "CC1=C(C#N)C(c2cccnc2)C2=C(CC(C)(C)CC2=O)N1", "note": "(stereo not drawn)", "viability increase": -2.91},
      {"smiles": "CCN1CCN(CCCNC(=O)Cn2cc3c(n2)CCCC3)CC1", "viability increase": -1.2},
      {"smiles": "CC12CN3CC(C)(CN(C1)C3c1ccc3ccccc3c1O)C2=O", "note": "(stereo not drawn)", "viability increase": -0.54},
      {"smiles": "CCOC(=O)NC(C(F)(F)F)(C(F)(F)F)P(=O)(c1ccccc1)c1ccccc1", "viability increase": -0.51},
      {"smiles": "O=C(Cn1cc2c(n1)CCCCC2)NCCN1CCOCC1", "viability increase": -0.25},
      {"smiles": "O=C(COC(=O)c1ccc(S(=O)(=O)NCc2ccco2)cc1)Nc1ccccc1OC(F)F", "viability increase": -2.64},
      {"smiles": "COc1ccc(-c2nnc(SCC(=O)NC(C)c3ccccc3)o2)cc1OC", "note": "(stereo not drawn)", "viability increase": -1.24},
      {"smiles": "C=CCSc1nc2ccccc2c(=O)[nH]1", "viability increase": -0.8},
      {"smiles": "COCc1cc(C)nc2sc3c(=O)n(Cc4ccco4)nnc3c12", "viability increase": -1.93},
      {"smiles": "Cc1ccc(S(=O)(=O)N(C)CCCC(=O)N2CCOCC2)cc1", "viability increase": -1.27},
      {"smiles": "COc1cccc(-n2nnc3c(=O)n(C/C=C/c4ccccc4)cnc32)c1", "viability increase": 0.57},
      {"smiles": "CCOc1cc(C(=O)Nc2nnc(C)s2)cc(OCC)c1OCC", "viability increase": -4.22},
      {"smiles": "CCC(C)NC(=O)C1CCN(C(=O)c2ccccc2)CC1", "note": "(stereo not drawn)", "viability increase": 0.74},
      {"smiles": "CC(C)c1nnc(NC(=O)c2ccc(S(=O)(=O)N3CCOCC3)cc2)s1", "viability increase": -1},
      {"smiles": "CCOC(=O)c1ccccc1N1C(=O)CSC1=S", "viability increase": -4.62},
      {"smiles": "COC(=O)C1=C(C)NC(=O)CC1c1cc2c(cc1Br)OCO2", "note": "(stereo not drawn)", "viability increase": -1.64},
      {"smiles": "Cc1ccc(C)c(N2CCN(C(=O)CCc3nc4ccccc4[nH]3)CC2)c1", "viability increase": 1.46},
      {"smiles": "CCN1CCN(CC(=O)Nc2ccc3c(c2)OCO3)C(=O)C1=O", "viability increase": -0.45}
    ]},
    {"test": "viability of HCT116 without oncogenic beta-catenin – human colon tumor cells, pilot screen (AID 823);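 note: 0% = wells killed by 20 µM Hyamine and 100% = untreated DMSO cell wells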", "conditions": "HCT116 beta-catenin knockout viability, CellTiter-Glo, 60 h; at 10 µM; active compounds read low", "units": {"viability": "%"}, "values": [
      {"smiles": "Cn1cc(SCC(=O)NCC2CCCO2)c2ccccc21", "note": "(stereo not drawn)", "viability": 94.9},
      {"smiles": "Cc1nnc(Sc2nc3c(c(=O)[nH]c(=O)n3C)n2Cc2ccccc2)s1", "viability": 101},
      {"smiles": "O=C1CCCCCN1Cc1nnc(SCc2nc3ccccc3s2)n1-c1ccccn1", "viability": 91.7},
      {"smiles": "CCCCC(CC)C(=O)NCCCN1CCN(CCCNC(=O)C(CC)CCCC)CC1", "note": "(stereo not drawn)", "viability": 87.3},
      {"smiles": "c1csc(Cc2nc(-c3ccc(-n4cccc4)cc3)no2)c1", "viability": 106},
      {"smiles": "COCCNC(=O)c1cc(-c2ccc(Cl)c(Cl)c2)on1", "viability": 82.5},
      {"smiles": "COc1ccc(-c2nn(-c3ccccc3)cc2C(=O)O)cc1", "viability": 105},
      {"smiles": "Cc1cc(NC(=O)Nc2cccc3ccccc23)no1", "viability": 95.3},
      {"smiles": "O=C(c1ccc2snnc2c1)N1CCCC1", "viability": 99.7},
      {"smiles": "COc1ccccc1NC(=O)c1cccc(S(=O)(=O)N2CCOCC2)c1", "viability": 103},
      {"smiles": "COc1ccc(-n2c(Cn3c(=O)sc4ccccc43)nnc2SCC(=O)N2CCOCC2)cc1", "viability": 102},
      {"smiles": "O=C(c1cc(-c2cccc(O)c2)on1)N1CCCCC1", "viability": 101},
      {"smiles": "Cc1ccc(S(=O)(=O)N(C)Cc2nc(-c3ccc(Br)cc3)no2)cc1", "viability": 89.5},
      {"smiles": "O=C(NCc1ccccc1)c1ccc2c(c1)OCCO2", "viability": 101},
      {"smiles": "CCOC(=O)CSc1nnc(Cn2c(=O)sc3ccccc32)n1-c1ccccc1C", "viability": 96.2},
      {"smiles": "CCOC(=O)c1sc2nc(NC(=O)C3CC3)sc2c1C", "viability": 86},
      {"smiles": "O=C(CCCOc1ccccc1)Nc1cccc(C(=O)O)c1", "viability": 96},
      {"smiles": "CN(C)CCNC(=O)c1ccc(CS(=O)(=O)c2c(Cl)cccc2Cl)o1", "viability": 99.2},
      {"smiles": "CCOC(=O)CC1C(=O)NCCN1Cc1cccc(C(F)(F)F)c1", "note": "(stereo not drawn)", "viability": 97.4},
      {"smiles": "CC(=O)c1cccc(NC(=O)c2cc3ccccn3n2)c1", "viability": 99},
      {"smiles": "Cc1ccc2c(c1)NCC(C(=O)NCc1ccccc1)O2", "note": "(stereo not drawn)", "viability": 103},
      {"smiles": "CCOC(=O)NCc1ccc(CNC(=O)OCC)cc1", "viability": 97.1},
      {"smiles": "CC1=C(C#N)C(c2cccnc2)C2=C(CC(C)(C)CC2=O)N1", "note": "(stereo not drawn)", "viability": 94.2},
      {"smiles": "CCN1CCN(CCCNC(=O)Cn2cc3c(n2)CCCC3)CC1", "viability": 108},
      {"smiles": "CC12CN3CC(C)(CN(C1)C3c1ccc3ccccc3c1O)C2=O", "note": "(stereo not drawn)", "viability": 101},
      {"smiles": "CCOC(=O)NC(C(F)(F)F)(C(F)(F)F)P(=O)(c1ccccc1)c1ccccc1", "viability": 95},
      {"smiles": "O=C(Cn1cc2c(n1)CCCCC2)NCCN1CCOCC1", "viability": 107},
      {"smiles": "O=C(COC(=O)c1ccc(S(=O)(=O)NCc2ccco2)cc1)Nc1ccccc1OC(F)F", "viability": 93.5},
      {"smiles": "COc1ccc(-c2nnc(SCC(=O)NC(C)c3ccccc3)o2)cc1OC", "note": "(stereo not drawn)", "viability": 106},
      {"smiles": "C=CCSc1nc2ccccc2c(=O)[nH]1", "viability": 105},
      {"smiles": "COCc1cc(C)nc2sc3c(=O)n(Cc4ccco4)nnc3c12", "viability": 100},
      {"smiles": "Cc1ccc(S(=O)(=O)N(C)CCCC(=O)N2CCOCC2)cc1", "viability": 101},
      {"smiles": "COc1cccc(-n2nnc3c(=O)n(C/C=C/c4ccccc4)cnc32)c1", "viability": 92.3},
      {"smiles": "CCOc1cc(C(=O)Nc2nnc(C)s2)cc(OCC)c1OCC", "viability": 108},
      {"smiles": "CCC(C)NC(=O)C1CCN(C(=O)c2ccccc2)CC1", "note": "(stereo not drawn)", "viability": 102},
      {"smiles": "CC(C)c1nnc(NC(=O)c2ccc(S(=O)(=O)N3CCOCC3)cc2)s1", "viability": 104},
      {"smiles": "CCOC(=O)c1ccccc1N1C(=O)CSC1=S", "viability": 96},
      {"smiles": "COC(=O)C1=C(C)NC(=O)CC1c1cc2c(cc1Br)OCO2", "note": "(stereo not drawn)", "viability": 106},
      {"smiles": "Cc1ccc(C)c(N2CCN(C(=O)CCc3nc4ccccc4[nH]3)CC2)c1", "viability": 80.9},
      {"smiles": "CCN1CCN(CC(=O)Nc2ccc3c(c2)OCO3)C(=O)C1=O", "viability": 101}
    ]}
  ]
}
